# Test results as given in article PMC7862700, “An all-to-all approach to the identification of sequence-specific readers for epigenetic DNA modifications on cytosine”.
# Assays:
# Assay in all cases: DAPPL (digital affinity profiling via proximity ligation, sequencing); 10 mM Tris-HCl pH 7.5, 50 mM NaCl, 1 mM DTT, 4% glycerol, room temperature, 30 min; GST-TFs on glutathione beads, 16-mer random dsDNA library, 0.1% formaldehyde crosslink after washing; high values mean tight binding
# [1] = target: T1, FLI1 (Homo sapiens, UniProt Q01543 1-452); details: protein: recombinant; tags: N-terminal GST; dsDNA, one strand shown
# T1 sequence: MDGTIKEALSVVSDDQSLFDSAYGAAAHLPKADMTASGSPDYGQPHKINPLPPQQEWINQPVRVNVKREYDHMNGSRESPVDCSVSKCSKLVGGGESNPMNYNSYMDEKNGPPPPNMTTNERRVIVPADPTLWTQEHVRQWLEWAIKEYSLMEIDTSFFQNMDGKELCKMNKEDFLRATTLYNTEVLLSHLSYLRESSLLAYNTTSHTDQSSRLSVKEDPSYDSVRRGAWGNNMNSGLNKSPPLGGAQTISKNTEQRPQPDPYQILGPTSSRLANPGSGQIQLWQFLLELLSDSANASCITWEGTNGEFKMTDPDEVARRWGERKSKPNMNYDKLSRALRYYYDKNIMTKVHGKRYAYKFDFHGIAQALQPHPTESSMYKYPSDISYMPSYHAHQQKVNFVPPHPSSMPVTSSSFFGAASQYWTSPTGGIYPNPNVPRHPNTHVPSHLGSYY
# In short: (§1)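 Pools were built from human transcription factors expressed in yeast as GST fusions, captured on glutathione beads and DNA-barcoded, along with a tag-only sample. Incubation with 200 nmole of a 16-mer random double-stranded DNA library lasted 30 min at room temperature in Tris/NaCl/DTT/glycerol buffer, and was followed by washing, 0.1% formaldehyde crosslinking, proximity ligation, PCR amplification and Illumina NextSeq500 sequencing. Binding signal is the quotient of each hexamer's read frequency for a factor and its frequency for the tag-only sample.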
# [2] = target: T2, ELK1 (Homo sapiens, UniProt P19419 1-428); details: protein: recombinant; tags: N-terminal GST; dsDNA, one strand shown
# T2 sequence: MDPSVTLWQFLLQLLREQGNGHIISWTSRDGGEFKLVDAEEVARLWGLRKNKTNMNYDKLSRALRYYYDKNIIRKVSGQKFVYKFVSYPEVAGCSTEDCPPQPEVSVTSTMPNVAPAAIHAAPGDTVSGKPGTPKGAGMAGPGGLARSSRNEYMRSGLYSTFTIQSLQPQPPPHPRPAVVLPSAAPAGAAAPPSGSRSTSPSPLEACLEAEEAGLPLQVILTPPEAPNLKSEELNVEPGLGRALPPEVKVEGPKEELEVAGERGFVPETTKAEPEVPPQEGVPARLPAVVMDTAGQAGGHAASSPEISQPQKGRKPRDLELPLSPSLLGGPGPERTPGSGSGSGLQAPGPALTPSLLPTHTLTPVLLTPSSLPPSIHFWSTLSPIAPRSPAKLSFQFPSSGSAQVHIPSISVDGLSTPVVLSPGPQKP
# In short: as §1
# [3] = target: T3, GABPA (Homo sapiens, UniProt Q06546 1-454); details: protein: recombinant; tags: N-terminal GST; dsDNA, one strand shown
# T3 sequence: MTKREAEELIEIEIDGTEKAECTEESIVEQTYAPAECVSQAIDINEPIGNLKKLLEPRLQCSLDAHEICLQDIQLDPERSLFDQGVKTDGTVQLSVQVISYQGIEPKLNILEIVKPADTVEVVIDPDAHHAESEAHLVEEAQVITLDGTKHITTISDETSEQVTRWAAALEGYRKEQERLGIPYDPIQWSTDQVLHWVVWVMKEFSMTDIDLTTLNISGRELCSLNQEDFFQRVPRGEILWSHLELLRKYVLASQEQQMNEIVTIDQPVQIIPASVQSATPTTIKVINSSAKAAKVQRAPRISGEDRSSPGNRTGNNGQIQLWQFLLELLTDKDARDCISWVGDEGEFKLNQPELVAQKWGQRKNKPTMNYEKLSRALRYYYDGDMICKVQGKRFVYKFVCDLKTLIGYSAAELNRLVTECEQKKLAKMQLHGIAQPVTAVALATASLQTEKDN
# In short: as §1
# [4] = target: T4, ERG (Homo sapiens, UniProt P11308 1-479); details: protein: recombinant; tags: N-terminal GST; dsDNA, one strand shown
# T4 sequence: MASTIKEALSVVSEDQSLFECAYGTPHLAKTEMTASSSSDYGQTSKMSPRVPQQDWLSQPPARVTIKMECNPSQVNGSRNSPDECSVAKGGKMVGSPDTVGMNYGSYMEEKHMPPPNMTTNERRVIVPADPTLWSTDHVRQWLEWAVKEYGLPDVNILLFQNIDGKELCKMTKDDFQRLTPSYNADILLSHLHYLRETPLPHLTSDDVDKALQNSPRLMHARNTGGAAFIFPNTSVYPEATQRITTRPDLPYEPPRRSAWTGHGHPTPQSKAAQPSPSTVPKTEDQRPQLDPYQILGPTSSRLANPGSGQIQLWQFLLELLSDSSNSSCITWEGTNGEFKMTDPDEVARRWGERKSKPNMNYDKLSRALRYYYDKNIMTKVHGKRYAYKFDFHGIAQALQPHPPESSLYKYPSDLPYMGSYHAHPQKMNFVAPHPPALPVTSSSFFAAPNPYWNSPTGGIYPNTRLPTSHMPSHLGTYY
# In short: as §1
# [5] = target: ELF1 (Homo sapiens, UniProt P32519 1-619); details: protein: recombinant; tags: N-terminal GST; dsDNA, one strand shown
# Sequence of ELF1 (P32519 whole entry): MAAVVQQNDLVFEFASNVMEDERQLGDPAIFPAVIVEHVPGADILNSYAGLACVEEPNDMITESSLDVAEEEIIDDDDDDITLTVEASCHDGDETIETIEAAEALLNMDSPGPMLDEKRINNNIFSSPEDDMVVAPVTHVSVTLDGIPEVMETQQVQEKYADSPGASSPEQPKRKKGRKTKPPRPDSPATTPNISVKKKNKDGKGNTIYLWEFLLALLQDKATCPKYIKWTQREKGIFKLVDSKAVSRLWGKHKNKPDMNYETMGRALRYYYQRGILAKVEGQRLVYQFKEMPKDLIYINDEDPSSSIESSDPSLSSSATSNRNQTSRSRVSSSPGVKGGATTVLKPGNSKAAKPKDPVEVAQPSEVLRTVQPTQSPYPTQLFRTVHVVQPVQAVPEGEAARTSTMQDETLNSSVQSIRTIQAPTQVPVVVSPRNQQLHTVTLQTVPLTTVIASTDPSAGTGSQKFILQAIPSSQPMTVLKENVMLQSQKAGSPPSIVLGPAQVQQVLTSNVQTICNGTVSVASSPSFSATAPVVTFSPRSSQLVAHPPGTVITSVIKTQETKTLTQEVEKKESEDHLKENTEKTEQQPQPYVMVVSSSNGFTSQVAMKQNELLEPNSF
# In short: as §1
# [6] = target: T5, EHF (Homo sapiens, UniProt Q9NZC4 1-300); details: protein: recombinant; tags: N-terminal GST; dsDNA, one strand shown
# T5 sequence: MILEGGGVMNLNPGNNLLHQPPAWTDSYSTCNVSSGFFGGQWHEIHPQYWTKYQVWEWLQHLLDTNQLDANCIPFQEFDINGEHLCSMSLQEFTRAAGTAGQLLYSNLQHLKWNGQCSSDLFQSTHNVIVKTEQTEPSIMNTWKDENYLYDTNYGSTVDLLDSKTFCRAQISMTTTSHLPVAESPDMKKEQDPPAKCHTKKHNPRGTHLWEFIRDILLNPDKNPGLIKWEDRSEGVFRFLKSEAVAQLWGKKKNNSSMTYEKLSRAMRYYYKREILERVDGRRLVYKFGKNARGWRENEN
# In short: as §1
# [7] = target: SPI1 (Homo sapiens, UniProt P17947 1-270); details: protein: recombinant; tags: N-terminal GST; dsDNA, one strand shown
# In short: as §1
# [8] = target: SPIB (Homo sapiens, UniProt Q01892 1-262); details: protein: recombinant; tags: N-terminal GST; dsDNA, one strand shown
# Sequence of SPIB (Q01892 whole entry): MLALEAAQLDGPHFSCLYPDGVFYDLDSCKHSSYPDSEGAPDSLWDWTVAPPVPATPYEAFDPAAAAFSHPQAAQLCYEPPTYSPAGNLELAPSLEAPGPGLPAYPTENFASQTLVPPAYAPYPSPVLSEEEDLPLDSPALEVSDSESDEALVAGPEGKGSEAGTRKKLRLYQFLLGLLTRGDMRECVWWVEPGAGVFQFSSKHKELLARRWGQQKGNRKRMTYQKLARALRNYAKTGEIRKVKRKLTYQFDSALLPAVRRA
# In short: as §1
# [9] = target: T6, ELK3 (Homo sapiens, UniProt P41970 1-407); details: protein: recombinant; tags: N-terminal GST; dsDNA, one strand shown
# T6 sequence: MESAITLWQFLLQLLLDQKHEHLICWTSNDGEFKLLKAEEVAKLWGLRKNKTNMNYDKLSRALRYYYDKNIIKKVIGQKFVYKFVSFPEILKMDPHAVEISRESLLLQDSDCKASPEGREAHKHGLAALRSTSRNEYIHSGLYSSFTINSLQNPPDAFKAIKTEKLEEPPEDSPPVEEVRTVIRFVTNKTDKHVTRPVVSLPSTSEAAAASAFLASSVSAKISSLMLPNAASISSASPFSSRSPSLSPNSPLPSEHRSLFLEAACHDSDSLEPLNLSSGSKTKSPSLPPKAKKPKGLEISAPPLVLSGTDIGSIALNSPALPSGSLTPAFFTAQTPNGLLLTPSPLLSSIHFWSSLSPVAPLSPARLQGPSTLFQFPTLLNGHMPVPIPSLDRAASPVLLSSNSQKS
# In short: as §1
# [10] = target: T7, FEV (Homo sapiens, UniProt Q99581 1-238); details: protein: recombinant; tags: N-terminal GST; dsDNA, one strand shown
# T7 sequence: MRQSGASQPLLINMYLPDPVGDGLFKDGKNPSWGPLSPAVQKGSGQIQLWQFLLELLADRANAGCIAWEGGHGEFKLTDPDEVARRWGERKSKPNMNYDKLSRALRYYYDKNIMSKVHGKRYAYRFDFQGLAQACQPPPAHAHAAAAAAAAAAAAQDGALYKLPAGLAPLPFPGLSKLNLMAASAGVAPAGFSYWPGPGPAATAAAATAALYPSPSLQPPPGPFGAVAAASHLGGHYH
# In short: as §1
# [11] = target: ETV5 (Homo sapiens, UniProt P41161 1-510); details: protein: recombinant; tags: N-terminal GST; dsDNA, one strand shown
# Sequence of ETV5 (P41161 whole entry): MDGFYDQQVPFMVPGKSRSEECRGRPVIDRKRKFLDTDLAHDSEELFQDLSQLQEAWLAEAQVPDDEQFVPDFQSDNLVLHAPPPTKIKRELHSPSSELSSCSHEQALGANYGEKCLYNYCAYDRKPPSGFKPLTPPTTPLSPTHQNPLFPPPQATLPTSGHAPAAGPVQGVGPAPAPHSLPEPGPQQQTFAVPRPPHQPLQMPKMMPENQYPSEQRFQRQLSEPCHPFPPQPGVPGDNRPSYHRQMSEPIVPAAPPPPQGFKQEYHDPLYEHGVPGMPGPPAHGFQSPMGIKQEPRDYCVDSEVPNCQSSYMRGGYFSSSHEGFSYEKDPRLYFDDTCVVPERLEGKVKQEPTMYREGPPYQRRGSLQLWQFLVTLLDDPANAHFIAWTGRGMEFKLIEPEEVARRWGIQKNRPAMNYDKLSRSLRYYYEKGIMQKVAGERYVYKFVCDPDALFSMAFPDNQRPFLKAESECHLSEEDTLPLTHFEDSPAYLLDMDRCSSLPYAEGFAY
# In short: as §1
# [12] = target: HSF1 (Homo sapiens, UniProt Q00613 1-529); details: protein: recombinant; tags: N-terminal GST; chain copies: 3; dsDNA, one strand shown
# Sequence of HSF1 (Q00613 whole entry): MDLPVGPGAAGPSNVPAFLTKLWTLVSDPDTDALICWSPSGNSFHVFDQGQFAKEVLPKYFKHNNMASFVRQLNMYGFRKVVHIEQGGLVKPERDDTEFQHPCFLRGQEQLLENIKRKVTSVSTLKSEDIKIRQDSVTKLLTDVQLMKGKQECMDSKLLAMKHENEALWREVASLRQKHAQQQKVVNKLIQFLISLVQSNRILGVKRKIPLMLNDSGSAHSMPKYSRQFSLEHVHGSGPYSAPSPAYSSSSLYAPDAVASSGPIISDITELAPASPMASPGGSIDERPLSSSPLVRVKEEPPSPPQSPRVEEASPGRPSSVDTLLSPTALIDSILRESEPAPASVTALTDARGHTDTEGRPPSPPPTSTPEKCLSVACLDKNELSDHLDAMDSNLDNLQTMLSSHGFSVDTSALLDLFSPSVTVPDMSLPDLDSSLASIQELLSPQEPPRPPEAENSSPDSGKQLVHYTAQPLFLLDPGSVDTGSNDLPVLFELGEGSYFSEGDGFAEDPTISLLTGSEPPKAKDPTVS
# In short: as §1
# [13] = target: T8, SPIC (Homo sapiens, UniProt Q8N5J4 1-248); details: protein: recombinant; tags: N-terminal GST; dsDNA, one strand shown
# T8 sequence: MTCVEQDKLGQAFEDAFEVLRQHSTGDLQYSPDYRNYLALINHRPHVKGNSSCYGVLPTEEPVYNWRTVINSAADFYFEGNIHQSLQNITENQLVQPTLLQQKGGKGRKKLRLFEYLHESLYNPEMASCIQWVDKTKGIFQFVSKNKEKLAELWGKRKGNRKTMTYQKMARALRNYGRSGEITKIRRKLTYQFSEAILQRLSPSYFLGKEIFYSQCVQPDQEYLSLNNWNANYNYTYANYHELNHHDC
# In short: as §1
# [14] = target: ELF4 (Homo sapiens, UniProt Q99607 1-663); details: protein: recombinant; tags: N-terminal GST; dsDNA, one strand shown
# Sequence of ELF4 (Q99607 whole entry): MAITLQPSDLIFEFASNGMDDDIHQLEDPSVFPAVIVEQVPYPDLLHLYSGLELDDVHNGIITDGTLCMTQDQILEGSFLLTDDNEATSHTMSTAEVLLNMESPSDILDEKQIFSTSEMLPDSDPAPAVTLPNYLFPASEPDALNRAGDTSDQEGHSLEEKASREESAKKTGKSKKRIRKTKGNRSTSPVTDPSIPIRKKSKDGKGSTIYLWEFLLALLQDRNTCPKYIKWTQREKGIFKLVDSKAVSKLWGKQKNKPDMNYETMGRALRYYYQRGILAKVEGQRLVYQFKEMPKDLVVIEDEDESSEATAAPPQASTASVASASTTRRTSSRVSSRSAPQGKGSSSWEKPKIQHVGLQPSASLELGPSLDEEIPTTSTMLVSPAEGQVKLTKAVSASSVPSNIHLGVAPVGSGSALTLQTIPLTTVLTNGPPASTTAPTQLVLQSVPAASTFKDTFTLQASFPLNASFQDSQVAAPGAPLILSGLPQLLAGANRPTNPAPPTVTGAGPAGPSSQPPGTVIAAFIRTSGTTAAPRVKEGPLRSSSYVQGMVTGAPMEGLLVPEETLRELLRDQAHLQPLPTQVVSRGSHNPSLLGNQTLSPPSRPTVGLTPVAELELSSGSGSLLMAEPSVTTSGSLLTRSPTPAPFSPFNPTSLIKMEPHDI
# In short: as §1
# [15] = target: T9, ELK4 (Homo sapiens, UniProt P28324-2 1-405); details: protein: recombinant; tags: N-terminal GST; dsDNA, one strand shown
# T9 sequence: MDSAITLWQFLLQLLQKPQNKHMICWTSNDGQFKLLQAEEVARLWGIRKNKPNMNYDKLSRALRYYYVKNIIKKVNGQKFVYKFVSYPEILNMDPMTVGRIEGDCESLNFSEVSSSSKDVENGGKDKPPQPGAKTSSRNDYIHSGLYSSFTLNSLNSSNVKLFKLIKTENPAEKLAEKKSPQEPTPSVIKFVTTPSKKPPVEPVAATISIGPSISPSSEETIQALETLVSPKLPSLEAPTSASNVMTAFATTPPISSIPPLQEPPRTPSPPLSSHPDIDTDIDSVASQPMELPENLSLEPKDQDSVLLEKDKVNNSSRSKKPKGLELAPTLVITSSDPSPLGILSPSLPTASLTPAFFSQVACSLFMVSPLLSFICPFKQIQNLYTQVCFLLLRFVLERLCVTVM
# In short: as §1
# [16] = target: T10, ETV2 (Homo sapiens, UniProt O00321 1-342); details: protein: recombinant; tags: N-terminal GST; dsDNA, one strand shown
# T10 sequence: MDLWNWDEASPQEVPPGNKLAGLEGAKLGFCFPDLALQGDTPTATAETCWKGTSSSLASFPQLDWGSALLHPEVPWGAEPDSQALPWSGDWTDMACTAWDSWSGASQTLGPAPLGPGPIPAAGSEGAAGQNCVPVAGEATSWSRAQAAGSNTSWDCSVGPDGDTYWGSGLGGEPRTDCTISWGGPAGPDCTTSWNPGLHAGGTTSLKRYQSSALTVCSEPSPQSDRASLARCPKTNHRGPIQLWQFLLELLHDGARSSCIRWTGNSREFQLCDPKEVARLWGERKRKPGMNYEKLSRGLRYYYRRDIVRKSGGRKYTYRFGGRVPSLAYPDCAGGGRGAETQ
# In short: as §1
# [17] = target: T11, ELF3 (Homo sapiens, UniProt P78545 1-371); details: protein: recombinant; tags: N-terminal GST; dsDNA, one strand shown
# T11 sequence: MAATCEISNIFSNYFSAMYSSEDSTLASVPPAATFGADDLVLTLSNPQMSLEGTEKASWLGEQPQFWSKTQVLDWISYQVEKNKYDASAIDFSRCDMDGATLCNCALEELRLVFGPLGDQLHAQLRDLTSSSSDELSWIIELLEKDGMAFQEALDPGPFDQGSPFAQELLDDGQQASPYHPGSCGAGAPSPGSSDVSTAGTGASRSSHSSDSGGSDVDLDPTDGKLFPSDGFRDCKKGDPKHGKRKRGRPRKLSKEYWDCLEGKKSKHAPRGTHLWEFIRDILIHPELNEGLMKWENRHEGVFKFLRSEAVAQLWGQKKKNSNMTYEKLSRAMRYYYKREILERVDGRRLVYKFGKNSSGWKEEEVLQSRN
# In short: as §1
# [18] = target: CRX (Homo sapiens, UniProt O43186 1-299); details: protein: recombinant; tags: N-terminal GST; dsDNA, one strand shown
# Sequence of CRX (O43186 whole entry): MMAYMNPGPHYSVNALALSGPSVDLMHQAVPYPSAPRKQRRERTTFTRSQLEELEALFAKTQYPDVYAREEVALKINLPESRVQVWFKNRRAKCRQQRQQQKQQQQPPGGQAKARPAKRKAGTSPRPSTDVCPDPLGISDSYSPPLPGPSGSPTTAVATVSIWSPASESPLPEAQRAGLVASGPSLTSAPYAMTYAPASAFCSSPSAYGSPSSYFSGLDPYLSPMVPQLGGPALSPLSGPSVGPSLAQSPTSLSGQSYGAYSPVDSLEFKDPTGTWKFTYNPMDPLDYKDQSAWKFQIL
# In short: as §1
sequence,measurement,setting,value
AGTTAA,binding signal,[1],"1.02 fold enrichment (6-mer frequency, TF over GST control)"
same,binding signal,[2],"1.09 fold enrichment (6-mer frequency, TF over GST control)"
same,binding signal,[3],"1.05 fold enrichment (6-mer frequency, TF over GST control)"
same,binding signal,[4],"1.12 fold enrichment (6-mer frequency, TF over GST control)"
same,binding signal,[5],"1.01 fold enrichment (6-mer frequency, TF over GST control)"
same,binding signal,[6],"1.08 fold enrichment (6-mer frequency, TF over GST control)"
same,binding signal,[7],"1.13 fold enrichment (6-mer frequency, TF over GST control)"
same,binding signal,[8],"1.08 fold enrichment (6-mer frequency, TF over GST control)"
same,binding signal,[9],"1.04 fold enrichment (6-mer frequency, TF over GST control)"
same,binding signal,[10],"1.05 fold enrichment (6-mer frequency, TF over GST control)"
same,binding signal,[11],"1.1 fold enrichment (6-mer frequency, TF over GST control)"
same,binding signal,[12],"1.15 fold enrichment (6-mer frequency, TF over GST control)"
same,binding signal,[13],"1.05 fold enrichment (6-mer frequency, TF over GST control)"
same,binding signal,[14],"1.15 fold enrichment (6-mer frequency, TF over GST control)"
same,binding signal,[15],"1.15 fold enrichment (6-mer frequency, TF over GST control)"
same,binding signal,[16],"1.2 fold enrichment (6-mer frequency, TF over GST control)"
same,binding signal,[17],"1.09 fold enrichment (6-mer frequency, TF over GST control)"
same,binding signal,[18],"1.51 fold enrichment (6-mer frequency, TF over GST control)"
